Bioassay records: PubChem, several laboratories
NOD2 RIPK2 PPI = inhibitors of human NOD2-RIPK2 interaction | O43353 | CHO BLA complementation NOD2-RIPK2, CCF4 ratio | inhibition, % at 4.98 µM | 0.38% of 360,000 active | AID 624267; in the data active means inhibition above about 21%
GC-A act = GC-A (human) enzyme activation; 0.14% of 370,000 active; activation, % at 10 µM; HEK293 GC-A cells, cGMP TR-FRET, EC30 ANP; 0% at EC30 ANP, 100% saturating ANP; AID 1671463; in the data active means activation above about 40%
TLR9-MyD88 block = inhibitors of human TLR9-MyD88 binding. Q9NR96+Q99836. CHO BLA complementation TLR9-MyD88, CCF4 FRET ratio. inhibition, % at 4.98 µM. 0.21% of 340,000 active;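 active means inhibition above the mean over all tested compounds plus 3 SD, cut at about 21% in these data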
NPR2 activator = GC-B (human) receptor activation; HEK293-GC-B cells, CNP EC30, cGMP TR-FRET; 0% at EC30 CNP, 100% saturating CNP; activation, % at 10 µM; 0.11% of 370,000 active; AID 1920062;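 active means activation at 10 µM reaching about 35% in either raw or pattern-adjusted values, limit read from the data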
Neddyl block = inhibitors of human cullin neddylation. AID 651699. 0.58% of 360,000 active. TR-FRET cullin neddylation, biochemical. P61081+Q13564. inhibition, % at 25 µM; in the data active means inhibition above about 36%
TLR4 MyD88 comp = blocks binding of human TLR4 to MyD88; HeLa CL3-4 TLR4/MyD88 BLA complementation, FRET ratio; inhibition, % at 8.4 µM; 0.18% of 200,000 active; AID 861; in the data active means inhibition above about 25%
Neddyl conf = cullin neddylation inhibition, confirmation; shares compounds with Neddyl block; TR-FRET cullin neddylation biochemical assay; calls only at 25 µM; 13% of 1,800 active; in the data active means inhibition above about 40%;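 further: neddylation substrate is the cullin 1 ring ligase complex with SKP2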
Numbers stand for hits; - = inactive; . = no result given; + = active, no number; ! = a repeat was not active. A selection: hits, their analogues and other compounds. The true share with any hit is near 1.2%.

SMILES	NOD2 RIPK2 PPI	GC-A act	TLR9-MyD88 block	NPR2 activator	Neddyl block	TLR4 MyD88 comp	Neddyl conf
CCCCCCN1CCS(=O)(=O)N(Cc2ccc(C)cc2)C(C(=O)OC)C1 (configuration not stated)	.	-	.	-	.	.	.
O=C1NC(c2cccs2)Nc2sc3c(c21)CCCC3 (configuration not stated)	-	-	-	-	44	-	-
COc1cccc(-c2ccc3c(N)c(C(=O)NC4CC4)sc3n2)c1	-	-	-	-	37.5	.	.
Cc1ccccc1NC(=O)N(C)[C@H]1C[C@H]2c3[nH]c4c(-c5ccc6c(c5)OCO6)cccc4c3CCN2C[C@H]1[C@H](C)O	.	-	.	-	.	.	.
N/C(=N\N=Cc1ccc2c(c1)OCO2)NN=Cc1ccc2c(c1)OCO2	-	-	-	-	41.5	.	.
Cc1ccc2nc(C)cc(C(=O)OCC(=O)Nc3cccnc3Cl)c2c1	-	-	-	-	44.1	-	-
COC(=O)c1cccc(Cn2ccc3ccc(-c4ccc5ccn(C(=O)c6cccc(OC)c6)c5c4)cc32)c1	.	-	.	-	.	.	.
N#Cc1ccc(NC(=S)N2CCC3CC2c2cc(-c4ccc5c(c4)OCO5)ccc23)cc1 (configuration not stated)	-	-	.	-	-	.	.
COC(=O)c1ccc(Cn2nnc3c(sc4nc(N5CCOCC5)c5c(c43)CCCC5)c2=O)o1	.	.	.	.	.	-	.
CN(C(=O)COC(=O)c1cccc(Cl)c1)C1CCS(=O)(=O)C1 (configuration not stated)	-	-	-	-	-	.	.
N#C/C(=C/c1ccco1)C(N)=S	-	-	-	-	64	.	-
O=C(N/N=C/c1ccc(N2CCOCC2)s1)c1ccc(NS(=O)(=O)c2cccs2)cc1	-	-	-	-	50	.	+
Cc1ccc(C(=O)c2oc3ccccc3c2NC(=O)c2cc(-c3cc(C)ccc3O)n[nH]2)cc1	-	-	-	-	40	.	-
CCOC(=O)C1(C)CCCCCN1C(=O)c1ccc(C(=O)OC)cc1 (configuration not stated)	-	-	.	-	-	.	.
O=S1(=O)CC(N2CCCC2)CN1 (configuration not stated)	.	-	.	-	.	.	.
N#CCn1c2ccccc2c2nc3ccccc3nc21	-	-	-	-	45	-	-
Cc1ccc(-c2nn(-c3ccccc3)cc2C2CC(c3cccs3)=NN2C(=O)CCC(=O)O)cc1 (configuration not stated)	-	-	-	-	41	-	-
COC(=O)C1CN(Cc2ccc(Cl)cc2)CCS(=O)(=O)N1Cc1cn(Cc2ccccc2)nn1 (configuration not stated)	.	-	.	-	.	.	.
Nc1cc(S(=O)(=O)O)cc2ccc(S(=O)(=O)O)cc12	-	-	-	-	44.3	.	.
COC(=O)c1ccc(Cn2cnc3c(sc4nc(N5CCOCC5)c5c(c43)CCCC5)c2=O)o1	-	41	-	49	-	-	.
CCOC(=O)c1cnc2c(C(=O)OC)cccc2c1NCc1ccco1	-	-	-	-	42.2	-	-
CCC1CCCCN1C(=O)c1cc2c(=O)n3cccc(C)c3nc2s1 (configuration not stated)	-	.	-	.	56	.	-
Cc1ccc(C(=O)c2oc3ccccc3c2NC(=O)c2cc(-c3ccccc3O)n[nH]2)cc1	-	-	-	-	.	-	.
OCCCN=C1CCCc2c1[nH]c1ccc(Cl)cc21	-	-	-	-	40	.	-
C[C@@H]1COc2cc(Br)ccc2S(=O)(=O)N1Cc1cn(Cc2ccc(Cl)cc2)nn1	.	-	.	-	.	.	.
SMILES	NOD2 RIPK2 PPI	GC-A act	TLR9-MyD88 block	NPR2 activator	Neddyl block	TLR4 MyD88 comp	Neddyl conf
O=C(NC1CCCCN(Cc2cccc(F)c2)C1=O)c1cccc(C(F)(F)F)c1 (configuration not stated)	.	-	.	-	.	.	.
Cc1ccc(-n2c(SCC(=O)Nc3ccccc3-c3ccccc3)nnc2-c2ccco2)cc1	.	-	.	-	.	.	.
Cc1nn(C)c(C)c1CN(C)C(=O)c1cc2nc(-c3ccco3)cc(C(F)(F)F)n2n1	-	-	-	-	42	-	-
COc1ccccc1NS(=O)(=O)c1cccc(NC(=O)C2CC2)c1	-	-	-	-	-	.	.
NC(N)=NC(=O)c1nc(Cl)c(N)nc1N	-	-	-	-	40!	-	-
COc1cc(NC(=O)C2CCCN(S(=O)(=O)c3cccs3)C2)cc(OC)c1 (configuration not stated)	.	-	.	-	.	.	.
O=C(N/N=C/c1ccc(-c2cccc(C(F)(F)F)c2)o1)c1ccccc1O	-	-	-	-	51.4	-	-
S=C(c1ccc(-c2cccc(Cl)c2)o1)N1CCOCC1	-	-	-	35	-	-	.
O=C(NCCc1ccccn1)c1ccc2c(c1)ncn2C1CCCCC1	.	-	.	-	.	.	.
Cc1ccc(CNC(=O)CS(=O)Cc2nc(-c3ccccc3C)oc2C)cc1 (configuration not stated)	-	-	-	111	-	-	.
CC(C)(C)c1ccc(OCC(=O)N/N=C/c2ccc(N3CCOCC3)cc2)cc1	-	-	-	-	54	-	-
CCOc1ccc(/C=N/NC(=O)c2cc(-c3ccco3)nc3ccccc23)cc1	-	-	-	-	-	-	.
COc1ccc(-c2csc(NC(C)c3nc4cc(C(=O)NCCCO)ccc4n3Cc3ccc(C)cc3)n2)cc1 (configuration not stated)	-	-	-	47	-	.	.
O=[N+]([O-])c1ccccc1/C=C/C=N/n1c(-c2cc(-c3ccccc3)n[nH]2)n[nH]c1=S	-	-	-	-	81	.	-
CC1CCC2(CC1)CCN(CCCOC(=O)Nc1cccc(C(F)(F)F)c1)C2=O (configuration not stated)	.	-	.	-	.	.	.
Cc1ccc(-c2csc(NC(=O)CN3C(=O)CCC3=O)n2)cc1	-	55	-	-	-	-	.
COc1ccc(-c2csc(N3CCN(c4cc5c(cc4Cl)nc(-c4ccncc4)n5CCOCCO)CC3)n2)cc1	-	-	-	-	42	.	-
COc1ccc(/C=C/C(=O)c2c(O)cc(C)oc2=O)c(OC)c1	-	-	-	-	-	-	.
O=c1c2cc(F)ccc2sn1-c1ccccc1Cl	-	-	-	-	-	.	.
C=CCN1[C@H](C#N)[C@@H](c2ccc(C#Cc3cccc(OC)c3)cc2)[C@H]1CO	.	-	.	-	.	.	.
COc1ccccc1C(=O)NC(=O)CSc1nnc2ccccn12	-	-	-	-	43.6	.	-
O=c1c2ccccc2sn1-c1ccc(Cl)cc1	-	-	-	-	-	.	.
Cc1ccc(C)c(OCC(=O)N/N=C/c2ccc(N3CCOCC3)cc2)c1	-	-	-	-	48	.	+
